Source: PubChem BioAssay
Rows were chosen to be rich in hits. Some 3.6% of all compounds tested hit in one or more screens of this group.
Sm TGR block = qHTS Assay for the Inhibitors of Schistosoma Mansoni Peroxiredoxins; 360,000 tested, 3% active; Schistosoma mansoni thioredoxin glutathione reductase (TGR), Q962Y6; Potency, µM (titrated, usually from 114 µM), inactives show top-dose activity change, negative = inhibition, actives largely listed as inhibitors; purified TGR, DTNB reduction, TNB absorbance 405 nm; also: nearly all actives have a fitted effect of over 60% in size
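Kinetic colorimetric format: TGR-catalysed, NADPH-driven DTNB reduction monitored via TNB absorbance. Enzyme dispensed at 20 nM; compound exposure 15 min at room temperature before reaction start.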
AmpC inh detg = qHTS Inhibitors of AmpC Beta-Lactamase (assay with detergent) | Potency, µM (series often up to 114 µM), for inactives: top-dose activity change, negative = inhibition, usual class: inhibitors | 370,000 tested, 0.041% active | AID 485294, 2010 | AmpC hydrolysis of nitrocefin, absorbance 480 nm, 0.01% Triton;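 also: 0% = no-compound wells and -100% = no-enzyme wells; nearly all actives have a fitted effect of over 25% in size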
Target sequence (P00811 whole entry, looked up): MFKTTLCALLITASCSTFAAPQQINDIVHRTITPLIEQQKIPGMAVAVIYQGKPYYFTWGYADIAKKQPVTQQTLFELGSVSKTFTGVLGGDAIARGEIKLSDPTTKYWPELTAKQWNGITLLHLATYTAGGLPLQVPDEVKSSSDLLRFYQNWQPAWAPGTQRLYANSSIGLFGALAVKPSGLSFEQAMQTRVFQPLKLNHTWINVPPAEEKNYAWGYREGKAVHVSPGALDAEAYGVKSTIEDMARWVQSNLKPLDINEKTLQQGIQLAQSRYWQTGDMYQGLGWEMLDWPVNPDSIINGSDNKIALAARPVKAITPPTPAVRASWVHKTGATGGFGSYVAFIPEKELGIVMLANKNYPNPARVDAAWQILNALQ
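AmpC (5.3 nM in the dispensed reagent) in 20 mM phosphate pH 7.0 with 0.01% (detergent screen) or 0.0001% Triton X-100 was preincubated with compounds for 15 min at room temperature. Nitrocefin was then added from an 800 uM solution, and hydrolysis was followed at 480 nm.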
Giardia FBPA inh-1 = qHTS Assay for Inhibitors of Fructose-1,6-bisphosphate Aldolase from Giardia Lamblia | purified Giardia FBPA | Potency, µM (series often up to 59.6 µM), without a hit: at the top dose activity, negative = inhibition, actives largely listed as inhibitors | 290,000 tested, 0.71% active; also: nearly all actives have a fitted effect of over 55% in size
Target sequence (A8B2U2 whole entry, looked up): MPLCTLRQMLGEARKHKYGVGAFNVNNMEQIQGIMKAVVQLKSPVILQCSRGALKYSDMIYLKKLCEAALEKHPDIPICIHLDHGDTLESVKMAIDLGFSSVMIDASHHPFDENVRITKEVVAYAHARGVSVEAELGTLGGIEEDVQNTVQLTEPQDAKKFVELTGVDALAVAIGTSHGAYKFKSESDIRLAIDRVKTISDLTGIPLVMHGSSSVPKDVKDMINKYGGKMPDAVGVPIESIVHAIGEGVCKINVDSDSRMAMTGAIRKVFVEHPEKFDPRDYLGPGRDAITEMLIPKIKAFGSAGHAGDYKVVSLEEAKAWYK
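40 nM FBPA preincubated 10 min at RT with compound (up to 57.5 uM final), then substrate plus GAPDH/TPI/NAD/arsenate coupling and diaphorase/resazurin added. Fluorescence read after 20 min at RT, 525/598 nm.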
AmpC inh no detg = qHTS Inhibitors of AmpC Beta-Lactamase (assay without detergent); P00811; AID 485341, 2010; 330,000 tested, 0.52% active; AmpC nitrocefin hydrolysis, absorbance 480 nm, 0.0001% Triton; Potency, µM (titrated, usually from 57.1 µM), inactives show at the highest dose activity change, negative = inhibition, most hits filed as inhibitors;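 also: plate controls were no compound for no effect and no enzyme for full effect; nearly all actives have a fitted effect of over 20% in size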
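AmpC (5.3 nM in the dispensed reagent) in 20 mM phosphate pH 7.0 with 0.01% (detergent screen) or 0.0001% Triton X-100 was preincubated with compounds for 15 min at room temperature. Nitrocefin was then added from an 800 uM solution, and hydrolysis was followed at 480 nm.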
Giardia growth = qHTS Assay for Inhibitors of Fructose-1,6-bisphosphate Aldolase from Giardia Lamblia: Giardia lamblia growth inhibition; shares compounds with Giardia FBPA inh-1; Giardia lamblia trophozoite growth inhibition; Potency, µM (titrated, usually from 57.5 µM), inactives show at the top dose activity change, negative = inhibition, usual class: inhibitors; 1,500 tested, 5% active; AID 2785, 2010;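 also: trophozoites exposed to compound for 48 h at 37 °C; nearly all actives have a fitted effect of over 70% in size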
Mammalian tox = qHTS Assay for Inhibitors of Fructose-1,6-bisphosphate Aldolase from Giardia Lamblia: Mammalian cellular toxicity | shares compounds with Giardia FBPA inh-1 | mammalian cell viability counter-screen, qHTS | Potency, µM (series often up to 57.5 µM), inactives show at the highest dose viability change, negative = toxicity, usual class: inhibitors | 1,500 tested, 4% active | AID 2786, 2010;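 also: Chinese hamster ovary cells used as mammalian cytotoxicity surrogate; viability measured as cellular ATP by luminescence; compound exposure lasted 48 h before reading; nearly all actives have a fitted effect of over 60% in size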
Giardia FBPA inh-2 = qHTS Assay for Inhibitors of Fructose-1,6-bisphosphate Aldolase from Giardia Lamblia: Primary screen confirmation; shares compounds with Giardia FBPA inh-1; purified Giardia aldolase enzyme activity, qHTS; Potency, µM (doses to about 57.5 µM), for inactives: top-dose activity change, negative = inhibition, most hits filed as inhibitors; 1,500 tested, 5% active; also: nearly all actives have a fitted effect of over 45% in size
Rabbit aldolase = qHTS Assay for Inhibitors of Fructose-1,6-bisphosphate Aldolase from Giardia Lamblia: Rabbit FBPA Selectivity. shares compounds with Giardia FBPA inh-1. Rabbit muscle FBPA enzyme inhibition, selectivity counter-screen. Potency, µM (top dose mostly 57.5 µM), inactives show at the highest dose activity, negative = inhibition, most hits filed as inhibitors. 1,500 tested, 4% active; also: nearly all actives have a fitted effect of over 60% in size
GAPDH counter = qHTS Assay for Inhibitors of Fructose-1,6-bisphosphate Aldolase from Giardia Lamblia: Coupling assay counterscreen confirmation; GAPDH coupling enzyme counterscreen, biochemical, qHTS; 1,500 tested, 6% active; Potency, µM (titrated, usually from 57.5 µM), inactives show at the highest dose activity change, negative = inhibition, most hits filed as inhibitors; shares compounds with Giardia FBPA inh-1; also: nearly all actives have a fitted effect of over 55% in size
* hit, by the source's call; ? = inconclusive; . = no result given; [ ] = another dose, or the depositor's remark. Calls follow the shape of the dose curve; as a rule, active = well fitted curve in the direction sought with a large enough effect; inconclusive = small, poorly fitted or top-dose-only effect, or another doubt; inactive = no such curve, though single readings can be large; an effect the other way counts as inactive or inconclusive. Unless noted, % is scaled to controls: 0 for no effect and ±100 for the full control effect; potency is read from the fitted curve at half-maximal effect.

SMILES	Sm TGR block	AmpC inh detg	Giardia FBPA inh-1	AmpC inh no detg	Giardia growth	Mammalian tox	Giardia FBPA inh-2	Rabbit aldolase	GAPDH counter
COc1ccc(OC)c(NC(=O)Cn2c(CCC(=O)O)ccc2-c2ccc(C)cc2)c1	-27%	7%	16%	6%	.	.	.	.	.
COc1ccc(C2CC(c3cccc(OC)c3)n3nc(N)nc3N2)cc1 (stereo unspecified)	-1%	-9%	7%	-15%	.	.	.	.	.
O=C(c1ccco1)N1CCC2(CC1)CCN(c1ccccc1)CC2	.	.	-2%	.	.	.	.	.	.
COc1cc(-c2nc(C(=O)NCC3CCCO3)cc3c2[nH]c2ccccc23)cc(OC)c1OC (stereo unspecified)	4%	-8%	8.9µM*	253%	-9%	40µM*	-1%	-9%	-1%
COc1cc(C2NC(=O)C(C#N)=C(Nc3cccc(C)c3)S2)ccc1O (stereo unspecified)	0%	5%	14µM*	-28%	7%[10.4 µM]	2%	-24%	4%	13%
Cc1cc(-c2ccc(C(C)C)c(S(=O)(=O)NCc3ccco3)c2)on1	?	?	10%	-36%	.	.	.	.	.
CCOC(=O)N1CCN(C(=O)c2ccc3c(c2)NC(=O)/C(=C\c2cccc(C)c2)S3)CC1	2%	1%	9%	33%	.	.	.	.	.
Cc1nnc(NC(=O)CN2CCN(Cc3ccc(F)cc3Cl)CC2)s1	3%	-11%	3.2µM*	-8%	23%	-11%	6%	6%	17%
COC(=O)[C@@H](N)CS	5%	-8%	16µM*	-21%	3%[10.4 µM]	1%	4%	11%	13%
CN(C(=O)Cn1nnc(-c2ccc(S(C)(=O)=O)cc2)n1)c1ccccc1	12%	-7%	.	.	.	.	.	.	.
S=C(NCCc1ccccc1)Nc1ccc(N2CCCCC2)cc1	-14%	-3%	4%	-33%	.	.	.	.	.
Cn1nnc(NC(=S)NC(=O)c2cccs2)n1	?	0%	2µM*	-44%	-8%	4%	-1%	7%	7%
COc1ccc(C2C(C#N)=C(N)N(c3cccnc3)C3=C2C(=O)CC(C)(C)C3)cc1OC (stereo unspecified)	45µM*	?	14µM*	9%	25%	1%	-4%	-7%	8%
Cc1ccc(C2=NC(=O)/C(=C/c3cc(O)c(O)c(Br)c3)S2)cc1	-32%	2%	16µM*	18µM*	7%[10.4 µM]	-18%	-15%	-9%	10%
Cc1cc(C(F)F)n2nc(C(=O)Nc3ccc(C(C)C)cc3)nc2n1	-2%	8%	.	.	.	.	.	.	.
Cn1cc(CCCC(=O)NCc2ccc(F)cc2)c2ccccc21	?	-1%	2%	-9%	.	.	.	.	.
CCCn1nnc(NC(=S)NC(=O)CC)n1	-8%	0%	5.6µM*	-14%	?	-5%	-1%	1%	4%
CC(C)(C)OC(=O)C[C@H]1C/C=C\C[C@H](CC(=O)NCCO)C(=O)N2CCC[C@@H]2COC1=O	.	.	.	9%	.	.	.	.	.
Cc1cnc(NC(=O)CN2CCCCC2)s1	-3%	4%	4.5µM*	-8%	?	-6%	7%	8%	17%
CC(C)C(=O)NC(=S)Nc1nnn(C)n1	-1%	-1%	3.2µM*	-22%	?	0%	-1%	7%	6%
COc1cc(C2NC(=O)N(C)C(C)=C2C(=O)OCc2ccccc2)cc(Br)c1O (stereo unspecified)	-5%	?	-2%	0%	.	.	.	.	.
Cc1cnc(NC(=O)CN2CCN(c3ccccc3F)CC2)s1	-25%	0%	0%	-17%	.	.	.	.	.
C=C(Cl)CSC(=S)N(CC)CC	?	-5%	.	-5%	.	.	.	.	.
CN1CC(=O)N(CC(=O)Nc2ccc(N3CCOCC3)cc2)C1=O	?	8%	.	-20%	.	.	.	.	.
CC(=O)Nc1ccc2sc(NC(=O)CN3CCOCC3)nc2c1	-21%	?	4.5µM*	-4%	?	-17%	7%	10%	0%
SMILES	Sm TGR block	AmpC inh detg	Giardia FBPA inh-1	AmpC inh no detg	Giardia growth	Mammalian tox	Giardia FBPA inh-2	Rabbit aldolase	GAPDH counter
COc1ccc(S(=O)(=O)N2CCCCC2)cc1NC(=O)CCNC(=O)c1ccc(Cl)cc1	.	.	.	-18%	.	.	.	.	.
CCCCCc1nnc(NC(=O)CN2C(=O)C3CCCCC3C2=O)s1 (stereo unspecified)	-1%	3%	.	48%	.	.	.	.	.
COc1cc(OC)cc(C(=O)NC(=S)Nc2nnn(C)n2)c1	?	-2%	3.5µM*	-23%	-18%[38.3 µM]	-5%	3%	9%	10%
Cn1ccnc1P(=S)(c1nccn1C)c1nccn1C	1%	?	7.9µM*	-14%	13%[38.3 µM]	5%	2%	5%	-2%
CCc1nnc(NC(=O)CN2CC(C)OC(C)C2)s1 (stereo unspecified)	8%	-8%	3.5µM*	-27%	14%[10.4 µM]	-6%	3%	7%	7%
Cc1nn(-c2ccccc2)c2nc(N)c(C#N)c(-c3ccc(O)c(O)c3)c12	0%	1%	-21%	-50%	.	.	.	.	.
CCCc1cc(=O)[nH]c(SCC(=O)N2CC3(C)CC2CC(C)(C)C3)n1 (stereo unspecified)	1%	8%	.	-7%	.	.	.	.	.
CCOC(=O)c1sc2nc(CSc3ccccc3)nc(N3CCCN(C)CC3)c2c1C	-32%	-6%	20µM*	204%	-18%	-17%	4%	-1%	6%
CC1(C)OC2C(CO)OC(n3cnc4c(=S)nc[nH]c43)C2O1 (stereo unspecified)	-13%	3%	4.5µM*	-1%	-25%[38.3 µM]	?	-4%	-2%	1%
COc1ccc(N(C(=O)COc2ccc(Br)cc2)S(=O)(=O)c2ccc(C)cc2)cc1	-9%	3%	.	.	.	.	.	.	.
CCCCC(CC)C(=O)Nc1ccc(C)c(O)c1 (stereo unspecified)	.	-7%	4%	-22%	.	.	.	.	.
Cc1nnc(NC(=O)CN2CCN(Cc3ccccc3)CC2)s1	-25%	-5%	6.3µM*	-18%	14%[10.4 µM]	6%	3%	14%	0%
C=CCOc1c(Br)cc(CNc2ccc(NC(=O)CCC)cc2)cc1OCC	-15%	?	1%	18%	.	.	.	.	.
